# Measurements reported in paper PMC7862700, “An all-to-all approach to the identification of sequence-specific readers for epigenetic DNA modifications on cytosine”.
# How the values were obtained:
# Test in all cases: DAPPL (digital affinity profiling via proximity ligation, sequencing); 10 mM Tris-HCl pH 7.5, 50 mM NaCl, 1 mM DTT, 4% glycerol, room temperature, 30 min; GST-TFs on glutathione beads, 16-mer random dsDNA library, 0.1% formaldehyde crosslink after washing; high values mean tight binding
# [1] = target: T1, FLI1 (Homo sapiens, UniProt Q01543 1-452); conditions: protein: recombinant; tags: N-terminal GST; dsDNA, one strand shown
# T1 sequence: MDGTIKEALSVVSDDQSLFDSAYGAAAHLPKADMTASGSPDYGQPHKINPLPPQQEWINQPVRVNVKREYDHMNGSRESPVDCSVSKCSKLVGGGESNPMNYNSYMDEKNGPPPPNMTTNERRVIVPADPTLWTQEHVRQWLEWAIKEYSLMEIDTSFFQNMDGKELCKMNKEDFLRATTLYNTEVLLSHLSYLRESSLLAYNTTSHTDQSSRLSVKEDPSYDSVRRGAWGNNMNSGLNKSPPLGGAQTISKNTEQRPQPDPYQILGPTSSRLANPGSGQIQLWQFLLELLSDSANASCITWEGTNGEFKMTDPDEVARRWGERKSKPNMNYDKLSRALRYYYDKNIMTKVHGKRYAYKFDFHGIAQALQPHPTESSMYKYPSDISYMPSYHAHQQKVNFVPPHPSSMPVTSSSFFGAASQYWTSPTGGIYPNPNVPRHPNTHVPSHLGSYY
# Procedure, shortened: (§1)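 GST fusions of human transcription factors were expressed in yeast and captured with glutathione beads. Once given DNA barcodes and pooled alongside a tag-only sample, they were incubated for 30 min at room temperature with 200 nmole of a random double-stranded 16-mer DNA library in Tris/NaCl/DTT/glycerol buffer, then washed, crosslinked (0.1% formaldehyde), proximity-ligated, PCR-amplified and sequenced on an Illumina NextSeq500. The binding signal of each hexamer is its read frequency for a factor divided by its frequency for the tag-only sample.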
# [2] = target: T2, ELK1 (Homo sapiens, UniProt P19419 1-428); conditions: protein: recombinant; tags: N-terminal GST; dsDNA, one strand shown
# T2 sequence: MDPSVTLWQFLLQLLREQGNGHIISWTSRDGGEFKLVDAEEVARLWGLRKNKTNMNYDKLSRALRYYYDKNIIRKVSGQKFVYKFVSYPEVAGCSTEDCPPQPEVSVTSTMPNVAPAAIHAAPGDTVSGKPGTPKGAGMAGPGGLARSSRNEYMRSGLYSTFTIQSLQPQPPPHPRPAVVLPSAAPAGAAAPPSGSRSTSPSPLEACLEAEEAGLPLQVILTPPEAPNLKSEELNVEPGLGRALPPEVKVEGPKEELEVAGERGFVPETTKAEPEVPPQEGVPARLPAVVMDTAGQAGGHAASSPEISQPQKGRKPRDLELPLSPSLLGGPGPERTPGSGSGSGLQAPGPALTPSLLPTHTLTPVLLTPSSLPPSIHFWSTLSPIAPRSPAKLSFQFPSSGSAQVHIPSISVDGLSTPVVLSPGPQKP
# Procedure, shortened: as §1
# [3] = target: T3, GABPA (Homo sapiens, UniProt Q06546 1-454); conditions: protein: recombinant; tags: N-terminal GST; dsDNA, one strand shown
# T3 sequence: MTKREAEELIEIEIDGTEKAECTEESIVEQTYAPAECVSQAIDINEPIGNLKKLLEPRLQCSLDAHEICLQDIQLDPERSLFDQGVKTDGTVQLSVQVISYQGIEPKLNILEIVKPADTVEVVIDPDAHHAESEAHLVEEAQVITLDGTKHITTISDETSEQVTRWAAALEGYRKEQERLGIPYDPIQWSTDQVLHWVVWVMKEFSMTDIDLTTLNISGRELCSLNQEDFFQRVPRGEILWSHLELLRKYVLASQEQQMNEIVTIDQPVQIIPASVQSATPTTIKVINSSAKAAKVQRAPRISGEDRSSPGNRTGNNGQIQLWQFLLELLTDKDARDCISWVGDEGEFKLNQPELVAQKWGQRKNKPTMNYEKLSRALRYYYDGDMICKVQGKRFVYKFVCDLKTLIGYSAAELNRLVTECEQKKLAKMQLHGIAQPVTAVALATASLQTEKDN
# Procedure, shortened: as §1
# [4] = target: T4, ERG (Homo sapiens, UniProt P11308 1-479); conditions: protein: recombinant; tags: N-terminal GST; dsDNA, one strand shown
# T4 sequence: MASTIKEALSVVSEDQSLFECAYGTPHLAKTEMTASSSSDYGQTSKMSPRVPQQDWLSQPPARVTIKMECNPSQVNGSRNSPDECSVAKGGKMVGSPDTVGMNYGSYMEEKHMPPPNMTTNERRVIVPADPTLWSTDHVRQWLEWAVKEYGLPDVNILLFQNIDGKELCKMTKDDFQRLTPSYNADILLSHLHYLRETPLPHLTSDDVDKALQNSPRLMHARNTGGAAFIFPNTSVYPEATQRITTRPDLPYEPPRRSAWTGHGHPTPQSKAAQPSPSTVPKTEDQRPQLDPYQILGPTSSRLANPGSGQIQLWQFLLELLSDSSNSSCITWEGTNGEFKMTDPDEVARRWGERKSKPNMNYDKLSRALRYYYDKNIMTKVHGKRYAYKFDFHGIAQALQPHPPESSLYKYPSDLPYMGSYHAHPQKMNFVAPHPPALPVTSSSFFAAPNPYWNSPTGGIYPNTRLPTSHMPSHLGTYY
# Procedure, shortened: as §1
# [5] = target: ELF1 (Homo sapiens, UniProt P32519 1-619); conditions: protein: recombinant; tags: N-terminal GST; dsDNA, one strand shown
# Procedure, shortened: as §1
# [6] = target: T5, EHF (Homo sapiens, UniProt Q9NZC4 1-300); conditions: protein: recombinant; tags: N-terminal GST; dsDNA, one strand shown
# T5 sequence: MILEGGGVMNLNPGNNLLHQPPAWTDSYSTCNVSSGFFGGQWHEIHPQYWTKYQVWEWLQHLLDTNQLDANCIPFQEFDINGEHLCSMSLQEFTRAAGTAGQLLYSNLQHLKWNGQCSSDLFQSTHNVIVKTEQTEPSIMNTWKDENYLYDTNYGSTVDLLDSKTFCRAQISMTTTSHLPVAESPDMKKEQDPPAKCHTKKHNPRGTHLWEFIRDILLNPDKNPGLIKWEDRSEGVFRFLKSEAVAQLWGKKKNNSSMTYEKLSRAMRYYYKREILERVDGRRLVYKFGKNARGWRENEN
# Procedure, shortened: as §1
# [7] = target: SPI1 (Homo sapiens, UniProt P17947 1-270); conditions: protein: recombinant; tags: N-terminal GST; dsDNA, one strand shown
# Procedure, shortened: as §1
# [8] = target: SPIB (Homo sapiens, UniProt Q01892 1-262); conditions: protein: recombinant; tags: N-terminal GST; dsDNA, one strand shown
# Procedure, shortened: as §1
# [9] = target: T6, ELK3 (Homo sapiens, UniProt P41970 1-407); conditions: protein: recombinant; tags: N-terminal GST; dsDNA, one strand shown
# T6 sequence: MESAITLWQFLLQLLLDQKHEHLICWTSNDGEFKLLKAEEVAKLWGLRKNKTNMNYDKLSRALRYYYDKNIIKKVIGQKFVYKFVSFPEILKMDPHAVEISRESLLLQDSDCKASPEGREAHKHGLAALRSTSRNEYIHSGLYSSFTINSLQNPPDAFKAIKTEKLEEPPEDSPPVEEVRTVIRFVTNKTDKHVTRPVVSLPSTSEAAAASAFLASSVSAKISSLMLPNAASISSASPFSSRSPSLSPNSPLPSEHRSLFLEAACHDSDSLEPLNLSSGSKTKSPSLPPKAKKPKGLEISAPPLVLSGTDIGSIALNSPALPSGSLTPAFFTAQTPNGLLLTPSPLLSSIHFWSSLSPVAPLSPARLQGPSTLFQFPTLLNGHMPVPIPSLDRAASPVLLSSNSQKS
# Procedure, shortened: as §1
# [10] = target: T7, FEV (Homo sapiens, UniProt Q99581 1-238); conditions: protein: recombinant; tags: N-terminal GST; dsDNA, one strand shown
# T7 sequence: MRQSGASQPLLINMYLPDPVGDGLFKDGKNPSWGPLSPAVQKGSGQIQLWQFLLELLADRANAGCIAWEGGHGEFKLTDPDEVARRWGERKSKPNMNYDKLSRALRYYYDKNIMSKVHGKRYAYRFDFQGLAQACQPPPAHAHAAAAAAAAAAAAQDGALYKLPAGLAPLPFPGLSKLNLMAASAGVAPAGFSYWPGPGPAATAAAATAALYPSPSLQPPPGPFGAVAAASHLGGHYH
# Procedure, shortened: as §1
# [11] = target: ETV5 (Homo sapiens, UniProt P41161 1-510); conditions: protein: recombinant; tags: N-terminal GST; dsDNA, one strand shown
# Procedure, shortened: as §1
# [12] = target: HSF1 (Homo sapiens, UniProt Q00613 1-529); conditions: protein: recombinant; tags: N-terminal GST; chain copies: 3; dsDNA, one strand shown
# Procedure, shortened: as §1
# [13] = target: T8, SPIC (Homo sapiens, UniProt Q8N5J4 1-248); conditions: protein: recombinant; tags: N-terminal GST; dsDNA, one strand shown
# T8 sequence: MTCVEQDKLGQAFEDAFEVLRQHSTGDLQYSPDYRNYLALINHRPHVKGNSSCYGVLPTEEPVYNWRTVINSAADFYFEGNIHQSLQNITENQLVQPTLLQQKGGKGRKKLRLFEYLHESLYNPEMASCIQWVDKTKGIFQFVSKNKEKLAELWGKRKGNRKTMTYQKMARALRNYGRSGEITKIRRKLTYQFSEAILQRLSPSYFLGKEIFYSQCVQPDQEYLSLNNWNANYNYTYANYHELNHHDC
# Procedure, shortened: as §1
# [14] = target: ELF4 (Homo sapiens, UniProt Q99607 1-663); conditions: protein: recombinant; tags: N-terminal GST; dsDNA, one strand shown
# Procedure, shortened: as §1
# [15] = target: T9, ELK4 (Homo sapiens, UniProt P28324-2 1-405); conditions: protein: recombinant; tags: N-terminal GST; dsDNA, one strand shown
# T9 sequence: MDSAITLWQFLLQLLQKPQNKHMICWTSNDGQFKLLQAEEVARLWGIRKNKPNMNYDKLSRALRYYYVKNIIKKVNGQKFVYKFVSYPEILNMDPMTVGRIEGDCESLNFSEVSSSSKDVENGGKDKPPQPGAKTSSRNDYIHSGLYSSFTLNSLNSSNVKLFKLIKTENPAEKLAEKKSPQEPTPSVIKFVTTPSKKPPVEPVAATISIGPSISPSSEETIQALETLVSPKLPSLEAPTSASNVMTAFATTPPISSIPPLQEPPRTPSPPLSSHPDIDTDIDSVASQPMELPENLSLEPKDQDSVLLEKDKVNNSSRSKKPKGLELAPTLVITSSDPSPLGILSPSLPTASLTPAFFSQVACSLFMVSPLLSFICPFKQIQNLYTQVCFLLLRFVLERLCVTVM
# Procedure, shortened: as §1
# [16] = target: T10, ETV2 (Homo sapiens, UniProt O00321 1-342); conditions: protein: recombinant; tags: N-terminal GST; dsDNA, one strand shown
# T10 sequence: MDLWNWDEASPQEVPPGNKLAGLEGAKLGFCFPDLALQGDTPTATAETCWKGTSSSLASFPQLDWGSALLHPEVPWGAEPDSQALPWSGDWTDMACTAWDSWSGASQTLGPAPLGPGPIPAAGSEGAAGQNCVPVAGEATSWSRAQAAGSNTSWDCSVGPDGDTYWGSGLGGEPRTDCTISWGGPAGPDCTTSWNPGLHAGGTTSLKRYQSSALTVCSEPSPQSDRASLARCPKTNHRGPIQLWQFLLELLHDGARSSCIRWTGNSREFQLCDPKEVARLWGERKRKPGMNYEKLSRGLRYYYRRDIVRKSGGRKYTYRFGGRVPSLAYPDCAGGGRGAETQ
# Procedure, shortened: as §1
# [17] = target: T11, ELF3 (Homo sapiens, UniProt P78545 1-371); conditions: protein: recombinant; tags: N-terminal GST; dsDNA, one strand shown
# T11 sequence: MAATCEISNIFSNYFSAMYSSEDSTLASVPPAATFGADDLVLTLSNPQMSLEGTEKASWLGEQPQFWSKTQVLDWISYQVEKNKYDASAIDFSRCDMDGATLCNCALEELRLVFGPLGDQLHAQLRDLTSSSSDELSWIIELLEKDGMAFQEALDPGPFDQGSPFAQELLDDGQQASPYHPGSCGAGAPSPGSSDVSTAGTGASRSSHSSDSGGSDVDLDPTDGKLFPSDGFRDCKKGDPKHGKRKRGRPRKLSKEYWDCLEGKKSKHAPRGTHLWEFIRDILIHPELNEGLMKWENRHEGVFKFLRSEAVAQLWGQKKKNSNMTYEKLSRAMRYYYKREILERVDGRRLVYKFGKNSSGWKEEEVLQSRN
# Procedure, shortened: as §1
# [18] = target: CRX (Homo sapiens, UniProt O43186 1-299); conditions: protein: recombinant; tags: N-terminal GST; dsDNA, one strand shown
# Procedure, shortened: as §1
# [19] = target: ETV1 (Homo sapiens, UniProt P50549 1-477); conditions: protein: recombinant; tags: N-terminal GST; dsDNA, one strand shown
# Procedure, shortened: as §1
# Chain of ETV1 (P50549 whole entry): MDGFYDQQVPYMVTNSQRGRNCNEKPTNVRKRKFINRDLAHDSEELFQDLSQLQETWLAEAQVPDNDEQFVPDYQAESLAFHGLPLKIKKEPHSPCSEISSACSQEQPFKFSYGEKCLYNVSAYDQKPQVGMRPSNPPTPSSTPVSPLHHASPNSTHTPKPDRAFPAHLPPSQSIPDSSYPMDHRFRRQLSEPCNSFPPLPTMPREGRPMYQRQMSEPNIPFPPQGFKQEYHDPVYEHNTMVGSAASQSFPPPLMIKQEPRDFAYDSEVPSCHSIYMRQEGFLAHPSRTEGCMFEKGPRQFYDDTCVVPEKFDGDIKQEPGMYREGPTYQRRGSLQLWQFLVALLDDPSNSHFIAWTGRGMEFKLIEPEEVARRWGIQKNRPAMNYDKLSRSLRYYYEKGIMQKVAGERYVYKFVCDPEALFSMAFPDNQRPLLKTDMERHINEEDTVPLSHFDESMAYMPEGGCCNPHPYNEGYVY
# Chain of CRX (O43186 whole entry): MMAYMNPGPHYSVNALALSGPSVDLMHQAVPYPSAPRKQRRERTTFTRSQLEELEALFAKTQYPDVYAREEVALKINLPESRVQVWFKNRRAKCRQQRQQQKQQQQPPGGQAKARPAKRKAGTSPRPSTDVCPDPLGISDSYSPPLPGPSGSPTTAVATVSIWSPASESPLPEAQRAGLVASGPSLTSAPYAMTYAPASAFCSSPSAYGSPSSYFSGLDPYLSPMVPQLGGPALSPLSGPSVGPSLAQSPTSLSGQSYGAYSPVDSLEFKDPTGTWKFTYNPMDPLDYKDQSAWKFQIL
# Chain of HSF1 (Q00613 whole entry): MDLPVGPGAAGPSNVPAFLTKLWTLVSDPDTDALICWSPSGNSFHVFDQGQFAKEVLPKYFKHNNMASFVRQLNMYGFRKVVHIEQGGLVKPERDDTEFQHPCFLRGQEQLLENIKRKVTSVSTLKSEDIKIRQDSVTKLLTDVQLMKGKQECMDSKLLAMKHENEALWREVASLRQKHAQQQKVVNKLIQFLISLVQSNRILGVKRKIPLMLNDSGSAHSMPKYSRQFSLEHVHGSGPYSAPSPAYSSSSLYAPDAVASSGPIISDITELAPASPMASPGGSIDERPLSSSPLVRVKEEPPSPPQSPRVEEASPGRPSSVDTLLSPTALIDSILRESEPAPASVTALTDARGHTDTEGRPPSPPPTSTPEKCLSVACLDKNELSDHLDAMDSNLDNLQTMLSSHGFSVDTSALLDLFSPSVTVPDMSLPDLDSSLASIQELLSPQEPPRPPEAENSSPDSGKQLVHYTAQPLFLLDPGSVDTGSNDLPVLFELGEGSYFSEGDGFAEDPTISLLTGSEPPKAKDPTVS
# Chain of ETV5 (P41161 whole entry): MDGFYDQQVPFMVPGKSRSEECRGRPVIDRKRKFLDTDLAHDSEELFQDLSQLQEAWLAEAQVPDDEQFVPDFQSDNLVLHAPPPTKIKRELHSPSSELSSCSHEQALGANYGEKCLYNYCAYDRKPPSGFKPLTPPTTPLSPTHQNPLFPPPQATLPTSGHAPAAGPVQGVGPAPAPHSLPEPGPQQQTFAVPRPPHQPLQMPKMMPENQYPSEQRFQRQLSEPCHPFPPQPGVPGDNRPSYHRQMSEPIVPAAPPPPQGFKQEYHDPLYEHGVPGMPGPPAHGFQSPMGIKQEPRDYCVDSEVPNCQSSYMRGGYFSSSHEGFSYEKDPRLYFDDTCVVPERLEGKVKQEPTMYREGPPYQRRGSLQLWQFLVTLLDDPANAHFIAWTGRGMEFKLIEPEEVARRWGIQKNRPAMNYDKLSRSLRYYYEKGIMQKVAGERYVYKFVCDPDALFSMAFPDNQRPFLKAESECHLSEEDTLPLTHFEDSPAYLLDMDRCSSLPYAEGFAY
# Chain of SPIB (Q01892 whole entry): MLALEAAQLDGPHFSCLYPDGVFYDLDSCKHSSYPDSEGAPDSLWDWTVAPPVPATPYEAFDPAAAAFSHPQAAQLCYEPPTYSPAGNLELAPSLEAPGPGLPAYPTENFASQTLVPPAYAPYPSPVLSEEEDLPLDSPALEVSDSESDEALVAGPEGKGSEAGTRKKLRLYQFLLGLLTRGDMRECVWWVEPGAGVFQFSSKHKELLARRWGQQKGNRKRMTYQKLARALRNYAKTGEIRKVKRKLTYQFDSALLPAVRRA
# Chain of ELF4 (Q99607 whole entry): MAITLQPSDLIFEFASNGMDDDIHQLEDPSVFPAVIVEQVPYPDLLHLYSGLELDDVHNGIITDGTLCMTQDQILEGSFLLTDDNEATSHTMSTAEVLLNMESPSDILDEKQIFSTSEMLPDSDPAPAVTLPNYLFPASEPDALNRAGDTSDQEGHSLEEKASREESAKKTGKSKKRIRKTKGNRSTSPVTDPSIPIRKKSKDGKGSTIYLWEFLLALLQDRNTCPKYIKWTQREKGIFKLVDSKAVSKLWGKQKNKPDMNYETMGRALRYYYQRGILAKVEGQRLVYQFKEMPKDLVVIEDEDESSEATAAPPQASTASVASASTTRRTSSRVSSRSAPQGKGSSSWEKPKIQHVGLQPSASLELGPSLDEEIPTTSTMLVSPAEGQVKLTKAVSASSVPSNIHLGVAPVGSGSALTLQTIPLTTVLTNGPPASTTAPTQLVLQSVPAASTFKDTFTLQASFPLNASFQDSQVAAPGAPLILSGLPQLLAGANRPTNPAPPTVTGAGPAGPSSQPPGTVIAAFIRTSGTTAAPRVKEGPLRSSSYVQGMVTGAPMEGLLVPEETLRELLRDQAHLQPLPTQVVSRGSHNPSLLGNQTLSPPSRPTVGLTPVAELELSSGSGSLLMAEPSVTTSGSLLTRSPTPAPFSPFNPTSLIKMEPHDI
# Chain of ELF1 (P32519 whole entry): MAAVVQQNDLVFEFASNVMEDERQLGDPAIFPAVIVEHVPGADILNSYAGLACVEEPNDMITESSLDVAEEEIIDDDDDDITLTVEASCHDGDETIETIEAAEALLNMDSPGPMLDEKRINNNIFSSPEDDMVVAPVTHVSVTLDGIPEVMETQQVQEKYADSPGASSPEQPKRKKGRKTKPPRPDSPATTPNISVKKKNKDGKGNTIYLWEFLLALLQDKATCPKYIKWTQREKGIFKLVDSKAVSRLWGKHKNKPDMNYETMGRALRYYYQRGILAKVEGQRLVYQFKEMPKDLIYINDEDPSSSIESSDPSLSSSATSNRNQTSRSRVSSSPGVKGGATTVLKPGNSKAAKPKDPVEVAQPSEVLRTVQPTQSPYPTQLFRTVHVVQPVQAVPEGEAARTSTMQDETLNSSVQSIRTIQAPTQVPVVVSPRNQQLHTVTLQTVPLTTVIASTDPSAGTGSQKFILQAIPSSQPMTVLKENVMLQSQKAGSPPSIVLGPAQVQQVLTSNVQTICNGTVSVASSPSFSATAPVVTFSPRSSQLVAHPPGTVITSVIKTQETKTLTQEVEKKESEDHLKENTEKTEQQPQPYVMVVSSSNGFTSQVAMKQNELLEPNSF
sequence,measurement,setting,value
TTCTTA,binding signal,[1],"1.42 fold enrichment (6-mer frequency, TF over GST control)"
same,binding signal,[2],"1.43 fold enrichment (6-mer frequency, TF over GST control)"
same,binding signal,[3],"1.37 fold enrichment (6-mer frequency, TF over GST control)"
same,binding signal,[4],"1.4 fold enrichment (6-mer frequency, TF over GST control)"
same,binding signal,[5],"1.37 fold enrichment (6-mer frequency, TF over GST control)"
same,binding signal,[6],"1.28 fold enrichment (6-mer frequency, TF over GST control)"
same,binding signal,[7],"1.34 fold enrichment (6-mer frequency, TF over GST control)"
same,binding signal,[8],"1.28 fold enrichment (6-mer frequency, TF over GST control)"
same,binding signal,[9],"1.5 fold enrichment (6-mer frequency, TF over GST control)"
same,binding signal,[10],"1.32 fold enrichment (6-mer frequency, TF over GST control)"
same,binding signal,[11],"1.33 fold enrichment (6-mer frequency, TF over GST control)"
same,binding signal,[12],"1.85 fold enrichment (6-mer frequency, TF over GST control)"
same,binding signal,[13],"1.71 fold enrichment (6-mer frequency, TF over GST control)"
same,binding signal,[14],"1.41 fold enrichment (6-mer frequency, TF over GST control)"
same,binding signal,[15],"1.5 fold enrichment (6-mer frequency, TF over GST control)"
same,binding signal,[16],"1.36 fold enrichment (6-mer frequency, TF over GST control)"
same,binding signal,[17],"1.47 fold enrichment (6-mer frequency, TF over GST control)"
same,binding signal,[18],"2.21 fold enrichment (6-mer frequency, TF over GST control)"
same,binding signal,[19],"1.36 fold enrichment (6-mer frequency, TF over GST control)"
